Measurements taken from PubChem BioAssay (EPA / NIEHS).
The source holds several records for some structures; these can differ, active in one and inactive in another. Activity calls are given as the source filed them. Rule for the calls: active = hit-call score of the fitted dose curve at least 0.9, where 1 is the maximum; inactive = score below 0.9.

How the values were obtained:
[1] = ATG_E_Box_CIS: Attagene CIS-FACTORIAL HepG2 Assay for human Enhancer Box (E-box) (AID 2282936); details: HepG2 E-box cis-reporter transcription, actives raise or lower the signal
Method in brief: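 E-box-driven reporter transcripts measured in transiently transfected HepG2 after 24 h exposure: RNA reverse-transcribed, PCR-amplified, fluorescently labelled, digested and resolved by capillary electrophoresis. Gain or loss relative to DMSO.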

[2] = ATG_M_61_CIS: Attagene CIS-FACTORIAL HepG2 Assay for M61 Transcription Factor (Internal Marker) (AID 2282937); details: HepG2 Attagene CIS-FACTORIAL M61 internal marker reporter; actives raise or lower the signal
Method in brief: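 This endpoint serves as an internal background control within a multiplexed HepG2 cis-reporter panel. Cells are exposed for 24 h; reporter mRNA is amplified, fluorescently labelled and sized by capillary electrophoresis, with DMSO as negative control.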

[3] = ATG_EGR_CIS: Attagene CIS-FACTORIAL HepG2 Assay for human Early Growth Response 1 (EGR1) (AID 2282938); details: HepG2 Attagene CIS-FACTORIAL EGR reporter mRNA; actives raise or lower the signal
Method in brief: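 HepG2, transient MRTU transfection (cis promoters), 24 h compound. RNA → RT (oligo-dT) → PCR → 6-FAM labelling → HpaI cut → CE fluorescence. Bidirectional fit, DMSO baseline.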

[4] = ATG_M_19_CIS: Attagene CIS-FACTORIAL HepG2 Assay for M19 Transcription Factor (Internal Marker) (AID 2282939); details: HepG2 Attagene CIS-FACTORIAL M19 internal marker reporter; actives raise or lower the signal
Method in brief: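 Transfect HepG2 with MRTU reporter library → dose chemical, 24 h → isolate total RNA, reverse-transcribe with oligo(dT) → PCR, 6-FAM label, HpaI cut (2 h, 37 C) → capillary electrophoresis. Bidirectional fit vs DMSO.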

[5] = ATG_ERE_CIS: Attagene CIS-FACTORIAL HepG2 Assay for Estrogen Response Element (ERE) (AID 2282940); details: HepG2 ERE cis-reporter, Attagene RNA transcript; actives raise or lower the signal
Method in brief: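 Transient MRTU transfection of human HepG2; cis-element promoters; 24 h dosing; total RNA → RT (oligo dT) → PCR → 6-FAM primer extension → HpaI digest → CE fluorescence. Bidirectional fit, DMSO baseline.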

[6] = ATG_Ets_CIS: Attagene CIS-FACTORIAL HepG2 Assay for human Erythroblast Transformation Specific (ETS) (AID 2282941); details: HepG2 ETS cis-reporter transcription, actives raise or lower the signal
Method in brief: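 Multiplexed reporter transcript profiling: HepG2, 24 h treatment, total RNA to cDNA, PCR, 6-FAM labelling, HpaI cut, capillary electrophoresis. Gain- or loss-of-signal fitted against DMSO.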

[7] = target: Hepatocyte nuclear factor 3-beta (Homo sapiens) (UniProt Q9Y261); assay: ATG_FoxA2_CIS: Attagene CIS-FACTORIAL HepG2 Assay for human Forkhead box A2 (FOXA2) (AID 2282942); details: HepG2 cis-reporter transcription factor activity, 24 h; actives raise or lower the signal
Sequence of Hepatocyte nuclear factor 3-beta (Homo sapiens) (Q9Y261 whole entry, looked up): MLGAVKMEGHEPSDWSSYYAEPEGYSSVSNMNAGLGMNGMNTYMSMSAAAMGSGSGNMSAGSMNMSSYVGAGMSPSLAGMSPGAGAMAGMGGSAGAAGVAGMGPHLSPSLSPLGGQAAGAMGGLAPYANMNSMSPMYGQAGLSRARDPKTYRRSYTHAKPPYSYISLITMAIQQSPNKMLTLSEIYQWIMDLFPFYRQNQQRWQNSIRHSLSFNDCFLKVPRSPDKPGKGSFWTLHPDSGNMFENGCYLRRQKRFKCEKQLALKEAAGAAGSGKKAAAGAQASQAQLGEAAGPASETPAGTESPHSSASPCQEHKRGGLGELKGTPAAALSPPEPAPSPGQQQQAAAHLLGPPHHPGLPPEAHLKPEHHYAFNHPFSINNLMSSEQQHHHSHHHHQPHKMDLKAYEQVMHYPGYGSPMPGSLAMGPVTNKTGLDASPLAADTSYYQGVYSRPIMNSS
Method in brief: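 Cells: HepG2, transient multiplex reporter transfection. Exposure 24 h. Detection: reporter-specific RT-PCR, fluorescent labelling, restriction digest, capillary electrophoresis. Analysis: bidirectional curve fit, DMSO as negative control.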

[8] = ATG_GATA_CIS: Attagene CIS-FACTORIAL HepG2 Assay for human GATA Binding Protein (AID 2282944); details: HepG2 GATA cis-element reporter, Attagene multiplex mRNA; actives raise or lower the signal
Method in brief: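 Transient MRTU transfection, HepG2, 24 h compound exposure. Total RNA → oligo(dT) RT → PCR → 6-FAM primer extension → HpaI cut → CE. Bidirectional fit vs DMSO.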

[9] = ATG_GLI_CIS: Attagene CIS-FACTORIAL HepG2 Assay for human Zinc Finger Protein GLI1 (AID 2282945); details: HepG2, Attagene cis-factorial reporter mRNA, GLI element; actives raise or lower the signal
Method in brief: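 Bidirectional curve fits relative to DMSO, using reporter mRNA levels from RT-PCR plus capillary electrophoresis. Cells were HepG2 transiently carrying cis-regulated reporter constructs, harvested 24 h after dosing.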

[10] = ATG_GRE_CIS: Attagene CIS-FACTORIAL HepG2 Assay for human Glucocorticoid Response Elements (GRE) (AID 2282947); details: HepG2 GRE cis-reporter, Attagene multiplex mRNA; actives raise or lower the signal
Method in brief: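 Reporter transcripts read by RT-PCR with capillary electrophoresis fluorescence after a 24 h chemical exposure of HepG2 cells transiently transfected with multiple cis-element reporter units. Gain or loss fitted against DMSO.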

[11] = ATG_M_32_CIS: Attagene CIS-FACTORIAL HepG2 Assay for M32 Transcription Factor (Internal Marker) (AID 2282949); details: HepG2 Attagene cis-factorial M32 reporter, mRNA; actives raise or lower the signal;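 note: background control marker of the multiplexed CIS panel rather than a real target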
Method in brief: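 HepG2 transfectants (cis-regulated reporter transcription units) dosed 24 h. Reporter mRNA by RT-PCR plus CE, analysed as gain or loss relative to DMSO.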

[12] = ATG_M_06_CIS: Attagene CIS-FACTORIAL HepG2 Assay for M06 Transcription Factor (Internal Marker) (AID 2282950); details: HepG2 Attagene CIS-FACTORIAL M06 internal marker reporter; actives raise or lower the signal
Method in brief: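 Read-out is fluorescence of labelled reporter cDNA fragments resolved by capillary electrophoresis after RT-PCR. Cells: HepG2 carrying transfected cis-promoter reporter units, treated 24 h. Gain or loss of signal fitted relative to DMSO.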

[13] = target: Hypoxia-inducible factor 1-alpha (Homo sapiens) (UniProt Q16665); assay: ATG_HIF1a_CIS: Attagene CIS-FACTORIAL HepG2 Assay for human Hypoxia Inducible Factor 1 (HIF1A) (AID 2282951); details: HepG2 Attagene cis-factorial HIF1a reporter transcription; actives raise or lower the signal
Sequence of Hypoxia-inducible factor 1-alpha (Homo sapiens) (Q16665 whole entry, looked up): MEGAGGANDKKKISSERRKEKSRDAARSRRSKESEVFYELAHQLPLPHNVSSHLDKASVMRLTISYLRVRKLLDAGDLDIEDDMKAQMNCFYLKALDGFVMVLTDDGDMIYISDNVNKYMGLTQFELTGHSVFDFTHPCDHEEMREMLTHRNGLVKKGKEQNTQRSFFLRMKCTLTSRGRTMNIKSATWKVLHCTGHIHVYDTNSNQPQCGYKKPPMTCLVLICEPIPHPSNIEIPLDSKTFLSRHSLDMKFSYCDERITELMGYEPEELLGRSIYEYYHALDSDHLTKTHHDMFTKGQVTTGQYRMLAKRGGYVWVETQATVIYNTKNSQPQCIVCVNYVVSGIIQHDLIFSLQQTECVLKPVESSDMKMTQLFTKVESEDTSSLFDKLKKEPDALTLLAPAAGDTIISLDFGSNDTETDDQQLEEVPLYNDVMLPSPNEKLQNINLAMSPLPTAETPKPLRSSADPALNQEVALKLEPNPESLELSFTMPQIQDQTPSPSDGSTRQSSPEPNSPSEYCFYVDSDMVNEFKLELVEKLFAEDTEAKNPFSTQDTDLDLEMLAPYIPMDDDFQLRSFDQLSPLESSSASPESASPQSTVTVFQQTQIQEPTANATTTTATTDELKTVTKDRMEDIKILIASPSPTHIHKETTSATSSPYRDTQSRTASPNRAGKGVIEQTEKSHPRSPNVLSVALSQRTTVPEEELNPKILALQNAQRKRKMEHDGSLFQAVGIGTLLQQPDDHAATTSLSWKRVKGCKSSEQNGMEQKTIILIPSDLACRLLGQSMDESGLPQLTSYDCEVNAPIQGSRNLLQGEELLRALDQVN
Method in brief: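 HepG2, transient cis-reporter library, 24 h dosing. RNA → RT (oligo dT) → PCR → 6-FAM primer extension → HpaI → CE. Bidirectional curve fit vs DMSO.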

[14] = target: Hepatocyte nuclear factor 6 (Homo sapiens) (UniProt Q9UBC0); assay: ATG_HNF6_CIS: Attagene CIS-FACTORIAL HepG2 Assay for human Hepatocyte Nuclear Factor 6 (HNF6) (AID 2282952); details: HepG2 Attagene cis-factorial HNF6 reporter transcription; actives raise or lower the signal
Sequence of Hepatocyte nuclear factor 6 (Homo sapiens) (Q9UBC0 whole entry, looked up): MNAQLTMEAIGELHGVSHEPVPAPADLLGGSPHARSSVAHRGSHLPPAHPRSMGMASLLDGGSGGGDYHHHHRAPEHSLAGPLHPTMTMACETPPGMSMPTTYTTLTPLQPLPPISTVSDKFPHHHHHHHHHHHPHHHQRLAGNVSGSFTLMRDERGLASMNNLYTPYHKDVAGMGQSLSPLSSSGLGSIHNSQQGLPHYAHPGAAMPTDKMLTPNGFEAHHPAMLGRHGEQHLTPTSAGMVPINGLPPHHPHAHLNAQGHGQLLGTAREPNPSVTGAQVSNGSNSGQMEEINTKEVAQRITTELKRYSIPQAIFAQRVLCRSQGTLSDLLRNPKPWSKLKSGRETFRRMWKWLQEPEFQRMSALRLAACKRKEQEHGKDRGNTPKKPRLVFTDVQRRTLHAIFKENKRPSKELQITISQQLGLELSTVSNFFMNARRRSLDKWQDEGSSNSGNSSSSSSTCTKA
Method in brief: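 Endogenous transcription factor activity in human HepG2 liver cells was captured through cis-regulated reporter constructs. After 24 h treatment, reporter mRNA was measured by RT-PCR with capillary electrophoresis, and activity was fitted in both directions relative to DMSO.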

[15] = target: Heat shock factor protein 1 (Homo sapiens) (UniProt Q00613); assay: ATG_HSE_CIS: Attagene CIS-FACTORIAL HepG2 Assay for human Heat Shock Transcription Factor 1 (HSE) (AID 2282953); details: HepG2 HSE cis-reporter, Attagene RNA transcription; actives raise or lower the signal
Sequence of Heat shock factor protein 1 (Homo sapiens) (Q00613 whole entry, looked up): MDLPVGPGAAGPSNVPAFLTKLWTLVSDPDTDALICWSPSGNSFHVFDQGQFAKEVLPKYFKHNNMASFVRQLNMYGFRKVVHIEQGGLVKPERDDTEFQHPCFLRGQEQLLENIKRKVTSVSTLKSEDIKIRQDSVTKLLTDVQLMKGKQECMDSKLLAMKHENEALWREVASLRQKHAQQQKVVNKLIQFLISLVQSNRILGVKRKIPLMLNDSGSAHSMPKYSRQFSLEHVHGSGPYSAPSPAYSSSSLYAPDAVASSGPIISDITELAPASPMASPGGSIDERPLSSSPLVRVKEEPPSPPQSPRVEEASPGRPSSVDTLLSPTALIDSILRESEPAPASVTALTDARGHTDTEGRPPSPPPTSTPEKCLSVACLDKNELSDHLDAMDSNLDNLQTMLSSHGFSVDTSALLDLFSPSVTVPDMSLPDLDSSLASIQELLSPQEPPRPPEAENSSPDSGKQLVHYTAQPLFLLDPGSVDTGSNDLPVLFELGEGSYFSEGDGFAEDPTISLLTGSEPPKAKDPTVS
Method in brief: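 HepG2, transient MRTU transfection, cis-promoter reporters (endogenous TF activity). 24 h compound. RNA → oligo(dT) RT → PCR → 6-FAM primer extension → HpaI cut → CE. Bidirectional fit vs DMSO.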

[16] = ATG_MRE_CIS: Attagene CIS-FACTORIAL HepG2 Assay for human Metal Responsive Element (MRE) (AID 2282954); details: HepG2 MRE cis-reporter transcription, Attagene multiplex; actives raise or lower the signal
Method in brief: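 Endogenous MRE-dependent transcription read as reporter mRNA in transiently transfected human HepG2 cells at 24 h. RNA reverse-transcribed, PCR-amplified, labelled and resolved by capillary electrophoresis; gain or loss relative to DMSO.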

[17] = ATG_PBREM_CIS: Attagene CIS-FACTORIAL HepG2 Assay for human Phenobarbital-responsive Enhancer Module (PBREM) (AID 2282955); details: HepG2 PBREM cis-reporter, Attagene multiplexed transcription; actives raise or lower the signal
Method in brief: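 HepG2, transient MRTU transfection, 24 h dosing; RNA → oligo(dT) RT → PCR → 6-FAM extension → HpaI → CE. Bidirectional fit vs DMSO.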

[18] = target: Bile acid receptor (Homo sapiens) (UniProt Q96RI1); assay: ATG_IR1_CIS: Attagene CIS-FACTORIAL HepG2 Assay for human Nuclear Receptor Subfamily 1 Group H Member 4 (NR1H4), IR1 submotif (AID 2282946); details: IR1 reporter transcription, actives raise or lower the signal
Sequence of Bile acid receptor (Homo sapiens) (Q96RI1 whole entry, looked up): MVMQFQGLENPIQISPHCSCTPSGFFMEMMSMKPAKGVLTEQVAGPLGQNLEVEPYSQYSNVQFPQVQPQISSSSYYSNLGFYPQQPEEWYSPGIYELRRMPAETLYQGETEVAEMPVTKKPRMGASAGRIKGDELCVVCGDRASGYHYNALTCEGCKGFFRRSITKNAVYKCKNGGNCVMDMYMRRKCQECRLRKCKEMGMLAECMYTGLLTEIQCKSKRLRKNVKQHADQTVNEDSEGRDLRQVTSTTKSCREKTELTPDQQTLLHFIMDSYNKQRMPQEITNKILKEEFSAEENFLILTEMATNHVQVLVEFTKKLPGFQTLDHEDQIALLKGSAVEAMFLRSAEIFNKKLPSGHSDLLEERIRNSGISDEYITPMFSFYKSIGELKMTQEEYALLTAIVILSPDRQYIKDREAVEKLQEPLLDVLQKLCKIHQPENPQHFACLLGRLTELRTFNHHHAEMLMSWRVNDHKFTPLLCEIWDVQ
Method in brief: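 HepG2 cells transiently transfected with multiplexed cis-element reporter units read endogenous transcription factor activity. After 24 h compound exposure, reporter mRNA was quantified by RT-PCR, fluorescent labelling, HpaI digestion and capillary electrophoresis; bidirectional fitting versus DMSO baseline.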

[19] = ATG_ISRE_CIS: Attagene CIS-FACTORIAL HepG2 Assay for human Interferon Regulatory Factor 1 (IRF1) binding to an Interferon-Stimulated Response Element (ISRE) (AID 2282948); details: HepG2 ISRE cis-reporter (Attagene), mRNA transcription readout; actives raise or lower the signal
Method in brief: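 Signal reflects induction or loss of ISRE-linked reporter mRNA in transiently transfected HepG2 cells after a 24 h treatment, detected by fluorescent RT-PCR fragments on capillary electrophoresis and normalised to DMSO.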

[20] = ATG_FoxO_CIS: Attagene CIS-FACTORIAL HepG2 Assay for human Forkhead box O (FoxO) (AID 2282943); details: HepG2 Attagene cis-reporter, FoxO element, mRNA; actives raise or lower the signal
Method in brief: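 Endogenous transcription factor activity read from multiplexed cis-promoter reporter transcripts in transiently transfected HepG2, 24 h after dosing. Reporter RNA measured via RT-PCR plus capillary electrophoresis of FAM-labeled products; gain or loss relative to DMSO.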

Measured: AC50

C=CC(=O)NCNC(=O)C=C
not listed: [18] | [19] | [20]
inactive: all other assays above

N#Cc1ccc(N(CC(N)=O)CC(F)(F)F)cc1C(F)(F)F
active: [3] 25.3 µM
not listed: [10] | [12] | [17] | [20]
inactive: all other assays above

Clc1ccc(C(Cl)(Cl)Cl)cc1
not listed: [17] | [19] | [20]
inactive: all other assays above

CCOC(=O)C(O)(c1ccc(Cl)cc1)c1ccc(Cl)cc1
active: [5] 2.98 µM | [13] 0.000836 µM | [16] 11.1 µM
not listed: [12] | [18] | [20]
inactive: all other assays above

O=C(O)C(F)(F)C(F)(F)C(F)(F)C(F)(F)C(F)(F)F
inactive: [1] | [2] | [3] | [4] | [5] | [6] | [7] | [8] | [9] | [10] | [19] | [11] | [12] | [13] | [14] | [15] | [16] | [17]
active: [13] 5.86 µM

O=C(N[C@H]1CN2CCC1CC2)c1cc2ccoc2cn1
not listed: [12] | [18] | [19]
inactive: all other assays above

COS(=O)(=O)OC
active: [13] 26.9 µM
not listed: [12] | [17] | [18] | [20]
inactive: all other assays above

Cc1ccccc1O
not listed: [18] | [20]
inactive: all other assays above

CCC(C)c1cc([N+](=O)[O-])cc([N+](=O)[O-])c1O (stereo unspecified)
active: [19] 8.83 µM | [16] 13.5 µM
not listed: [20]
inactive: all other assays above
